Assay outcomes from PubChem.
HCV inh: blocks hepatitis C virus | 340,000 tested, 3.4% active | Potency, µM (top dose mostly 41.8 µM), without a hit: top-dose activity change, negative = inhibition, hits mostly inhibitors | Huh7.5.1 HCVcc-Cre infection, luciferase reporter, 44 h; active = well fitted inhibition curve with a large enough effect; inconclusive = small, poorly fitted or top-dose-only effect, or another doubt; inactive = no such curve, though single readings can be large or run the other way; note: potency is the fitted concentration of half-maximal effect
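Compounds are dispensed onto cells plated 4 h earlier at 1,000 per well, with HCVcc-Cre virus (about 0.5 moi) added next. Following 44 h of culture, luminescent signal is measured for 15 sec after 15 min with substrate at room temperature.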
HCMV inh: human cytomegalovirus inhibition. 410,000 tested, 4.5% active. activity change, negative = inhibition, % at 57.5 µM. HFF cells, HCMV-luciferase reporter, 72 h; hits give low values; in the data active = activity change below about -60%; inconclusive = no clear call, values can overlap the other calls; inactive = above about -39%
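HFF cells seeded 16 h at 37C, treated with compounds, infected with luciferase-reporter HCMV at MOI 1 PFU/cell; luciferase read at 72 h post infection, normalized to buffer-only and Salinomycin controls.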
Vaccinia mCherry: inhibitors of vaccinia virus infection (mCherry reporter signal). Vaccinia virus mCherry reporter infection, fluorescence. 310,000 tested, 0.63% active. Potency, µM (series often up to 36.5 µM), without a hit: at the top dose activity change, negative = inhibition, most hits filed as inhibitors. AID 720579; calls by dose curve; tested in A549 cells; note: potency is the fitted concentration of half-maximal effect; nearly all actives have a fitted effect of over 35% in size
LASV entry inh: blocks Lassa virus binding to or entry into cells. Lassa virus pseudotype entry inhibition, cell reporter. 300,000 tested, 1.2% active. Potency, µM (titrated, usually from 37.9 µM), inactives show at the highest dose activity change, negative = inhibition, usual class: inhibitors; calls by dose curve; tested in HEK293 cells; note: potency is the fitted concentration of half-maximal effect; nearly all actives have a fitted effect of over 50% in size
MARV entry inh: Marburg virus entry inhibition. 300,000 tested, 1.8% active. Potency, µM (highest dose often 37.8 µM), without a hit: top-dose activity change, negative = inhibition, usual class: inhibitors. Marburg virus pseudotyped entry inhibition, cell reporter; calls by dose curve; tested in HEK293 cells; note: potency is the fitted concentration of half-maximal effect
VACV Venus inh: vaccinia inhibition (Venus reporter); Potency, µM (series often up to 36.5 µM), inactives show at the highest dose activity change, negative = inhibition, most hits filed as inhibitors; Vaccinia virus Venus reporter expression, fluorescence; 330,000 tested, 0.46% active; AID 720580; calls by dose curve; tested in A549 cells; note: potency is the fitted concentration of half-maximal effect; nearly all actives have a fitted effect of over 30% in size
The depositor's hits bear a star; i = inactive; ? = inconclusive; / = no result given; + = active, no number; [ ] = remark or other dose. The list is not random: actives were taken first. Their share in the collection is about 7.8%. % is set by controls: 0 for no effect and ±100 for the full control effect.

SMILES	HCV inh	HCMV inh	Vaccinia mCherry	LASV entry inh	MARV entry inh	VACV Venus inh
COc1ccccc1C1CN(Cc2cccc3nccnc23)Cc2ccccc2O1 (centres undefined)	/	/	-16.2%	/	/	-11.6%
CC1=CC(C)(C)Nc2ccc(OC(=O)CCN3C(=O)c4ccccc4C3=O)cc21	?	-99.5*	-4.8%	?	?	71.6%
CC(=O)N1CCSc2ccc(S(=O)(=O)Nc3ccc(C)cc3)cc21	?	-33.4	-5.7%	-5.9%[46.1 µM]	-20.1%[46.1 µM]	-12.9%
O=C(c1ccccc1)c1ccc(OCCn2cnc3ccccc3c2=O)cc1	-20.5%	33.3	-29.8%	25.1µM*	-14.0%	-24.9%
COc1ccc(C(=O)c2cn(Cc3ccc(F)cc3)c3ccc(C)cc3c2=O)cc1	/	-17.4	-10.2%	?	-27.3%[46.1 µM]	-8.2%
O=S(=O)(c1ccc(Cl)cc1)c1nnn2c1nc(NCc1cccs1)c1sccc12	/	20.5	i	-0.1%[46.1 µM]	/	-19.7%
O=C(c1ccc(F)cc1)N1CCc2c([nH]c3ccccc23)C1c1ccc(Cl)cc1 (centres undefined)	/	-65.9*	-4.1%	?	/	-13.2%
O=S(=O)(Nc1ccc(-c2csc(-c3ccccc3)n2)cc1)c1ccccc1	?	-17.3	?	3.2%	?	-17.5%
Cc1ccc(NC(=O)CSc2c3c(nc4ccccc24)CCCC3)cc1F	/	-17.6	-28.2%	-11.3%[46.1 µM]	-1.6%[46.1 µM]	-17.9%
CCOc1ccc2nc(N(CCN(CC)CC)C(=O)/C=C/c3cccs3)sc2c1	?	?	?	-23.7%[46.1 µM]	?	-25.3%
Cc1ccc(N(C)/N=C/c2ccc(Cl)cc2Cl)nn1	0.7%	-67.5*	/	/	/	/
C#Cc1cccc(Nc2nc(NCc3ccccc3OC)nc3ccsc23)c1	/	-79.1*	?	/	/	?
COc1cccc(N2C(=O)CSC23C(=O)N(CC(=O)NCc2ccc(C)cc2)c2ccccc23)c1 (centres undefined)	/	-2.4	8.6%	3.7%[46.1 µM]	/	1.5%
O=C(CCC1CCCN(C(=O)c2ccc3c(c2)OCO3)C1)N1CCN(c2ccccn2)CC1 (centres undefined)	10µM*	-33.9	-0.1%	-25.9%[46.1 µM]	?	-16.9%
CCN(CC)CCN(C(=O)/C=C/c1cccs1)c1nc2ccc(OC)cc2s1	?	3.8	/	/	/	/
Cc1cc(N(CCCl)CCCl)ccc1C=Cc1ccncn1	?	?	?	?	3.98µM*	45.2%
O=C(Cc1ccccc1)NN=Cc1ccccc1	0.1%	-1.3	i	12.4%[46.1 µM]	2.4%	0.0%
Cc1[nH]c(C)c2c(=O)n(Cc3ccc(Cl)cc3)ncc12	9.6%	?	/	/	/	/
CC(=O)Nc1sc(N/N=C\c2ccc(O)cc2)nc1-c1cccs1	7.0%	-27.3	/	/	/	/
C#CCN1C=CC(=O)[C@@H](OC(=O)Nc2ccc(C)cc2)[C@H]1c1ccccc1Br	-2.2%	-18.8	-19.3%	/	/	?
CSc1ccc(CNCCCN(C)C)cc1	5.01µM*	-39.1	-1.6%	?	?	-14.3%
CCOc1ccc(C(C)=O)cc1Cn1nc(C(=O)O)c2ccccc2c1=O	7.94µM*	40.0	-17.4%	-5.3%	?	-9.0%
Cc1ccc(C)c(NC(=O)CN(C)C(=O)c2cccc(S(=O)(=O)N3CCCC3)c2)c1	-3.3%	-17.4	-13.4%	10.8%[46.1 µM]	6.1%	-4.0%
CSc1cc(-c2ccc(Cl)cc2)c(C(=O)NN)s1	3.55µM*	9.4	/	11.1%	?	/
CC12CCC3C(CCC4(O)CC(O)CCC34C=NO)C1(O)CCC2C1=COC(=O)C1 (centres undefined)	2µM*	-98.0*	31.6µM*	0.251µM*	0.178µM*	0.398µM*
SMILES	HCV inh	HCMV inh	Vaccinia mCherry	LASV entry inh	MARV entry inh	VACV Venus inh
O=C(Nc1ccccc1N1CCOCC1)c1cc2c(s1)CCCCC2	-6.3%	-33.6	-1.6%	?	?	-14.1%
CCN(CC)S(=O)(=O)c1ccc(NC(=O)c2ccccc2N(C)S(C)(=O)=O)cc1	6.0%	-13.0	/	-8.9%	0.0%	/
COc1ccc2c(c1)CC(C(=O)NCCCN1CCN(c3cccc(Cl)c3)CC1)CO2 (centres undefined)	/	-35.5	i	3.0%[46.1 µM]	/	-25.8%
COc1ccc(OCCCC(=O)Nc2cc(S(=O)(=O)N3CCCCC3)ccc2OC)cc1	?	14.1	/	/	/	/
Cn1nc(C(C)(C)C)c([N+](=O)[O-])c1C(=O)Nc1ccc(Br)cc1	12.6µM*	-39.1	/	/	/	/
N#Cc1ccc(/C=N/NC(=O)c2cc(-c3cccs3)nc3ccccc23)cc1	-9.9%	-20.2	?	?	6.31µM*	?
CC12C=C(C=Cc3ccc(Br)cc3)C(C)(C1)C(c1ccc(Br)cc1)CC2=O (centres undefined)	/	/	/	11.5%[14.3 µM]	-25.8%[14.2 µM]	/
COc1ccc2nc(N(CCN(C)C)C(=O)/C=C/c3cccs3)sc2c1	?	-70.1*	/	/	/	/
O=C(CC(c1ccccc1)c1cc(Br)ccc1O)NCC1(c2ccccc2)CCCC1 (centres undefined)	/	-105.1*	-19.9%	?	?	-23.4%
COc1ccc(CNC(=O)c2cc3c(=O)n(Cc4ccco4)ccc3nc2C)c(OC)c1	/	?	-2.6%	5.3%[46.1 µM]	/	-2.6%
CCc1ccc(OCC(=O)N/N=C(\C)c2ccc(O)cc2O)cc1	11.2µM*	-6.0	?	?	?	-8.9%
O=C(O)c1cnn(-c2ccccc2)c1-c1ccccc1	25.5%	28.6	-13.2%	9.5%	23.4%	-5.4%
Clc1ccc(-c2cn3nc4c(nc3n2)CCCC4)cc1	-0.4%	?	/	0.708µM*	?	-10.2%
C=CCC[C@H](Cc1ccc(F)cc1)C(=O)OC[C@@H](C)NC(=O)[C@H](CC=C)CC(=O)NCCO	?	-4.7	-10.4%	/	/	-18.2%
Cc1ccc2nc(CS)[nH]c2c1	/	/	25.2%	/	/	7.0%
N#Cc1sc2nc(-c3ccccc3)cc(-c3ccco3)c2c1N	12.6µM*	8.9	-6.7%	?	3.1%	-1.9%
COc1ccc(/C=C/c2c([N+](=O)[O-])c(=O)n(C)c(=O)n2C)c(OC)c1OC	-8.6%	-64.7*	?	?	?	-21.6%
COc1ccc(CNC(=O)CN2CCC(C(=O)c3ccc(OC)cc3)CC2)cc1	12.6µM*	-77.8*	/	?	-20.2%	/
CCc1cccc(C)c1NC(=O)CCS(=O)(=O)c1cc(Br)cc2c1N(C(=O)C1CC1)CC2	/	-22.4	-19.4%	-13.2%[46.1 µM]	?	-15.4%
CCCNC(=O)/C=C/c1ccc(S(=O)(=O)Nc2ccccc2OC)cc1	?	-37.3	i	5.01µM*	?	-11.1%
NC(=S)N/N=C/c1cc([N+](=O)[O-])ccc1Cl	-8.2%	9.7	?	/	/	2.24µM*
CCc1ccccc1NC(=O)CNC(=O)c1cccc(S(=O)(=O)N2CCN(Cc3ccccc3)CC2)c1	10µM*	-24.6	-6.1%	-18.4%	?	-21.1%
COc1ccccc1Oc1ccc(N/C=C/C(=O)c2ccc(C)o2)cc1	22.4µM*	?	?	-23.2%[46.1 µM]	?	-22.5%
CCN(CC)S(=O)(=O)c1ccc(N2CCOCC2)c(NC(=O)c2ccc(F)cc2)c1	-10.7%	-15.5	-13.7%	-19.5%	23.8%[46.1 µM]	-10.4%
COC1CC(C)C(OC)c2cc(O)cc(c2O)NC(=O)C(C)=CC=CC(C)C(OC(N)=O)C(C)=CC(C)C1OC (centres undefined)	?	-99.2*	?	?	3.55µM*	?
